Records with an inconclusive call do not appear. Unmarked numbers belong to inactive results. Activity calls are given as the source filed them. Calls follow the shape of the dose curve; as a rule, active = well fitted activation curve with a large enough effect; inconclusive = small, poorly fitted or top-dose-only effect; inactive = no such curve, though single readings can be large or run the other way.
Potency is read from the fitted curve at half-maximal effect.

This assay can be described thus: qHTS Assay for Agonists of the Relaxin Receptor RXFP1: V1B Hit Validation.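 Also: counter-screen in HEK293 cells expressing V1B rather than RXFP1 for selectivity; nearly all actives have a fitted effect of over 65% in size.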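 As to activation: cAMP accumulation with PDE4 inhibitor Ro 20-1724 present during compound exposure; 0% = buffer alone basal and 100% = 29 nM porcine relaxin.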 As to conditions: HEK293 V1B cells, cAMP TR-FRET, 30 min; series mostly up to 115 µM; activation: at the top concentration. The method, boiled down:
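cAMP accumulation, read by TR-FRET competition after lysis, in V1B-expressing HEK293 cells given compound for 30 min at 37C with Ro 20174 present. Responses scaled between buffer basal and 29 nM porcine relaxin; Hill-equation EC50.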
In general terms: In qHTS, concentration-response curves come from the screen itself.
For the compound `COc1ccc(/C=C2/SC(=O)N(CCC(=O)Nc3ccc(C)cc3)C2=O)cc1OC`, the “activation” value was -74%.

In the case of `Cn1c(=O)c2sccc2n2c(CCCC(=O)NCc3cccnc3)nnc12`, the Potency is 19.4 µM (active).

With `O=C(NC1CCCCCC1)c1cc2c(=O)n3ccccc3nc2s1`, the Potency is 38.9 µM (active).

With `COC(=O)Cn1cnc2c(C#N)c3n(c2c1=O)CCCC3`, the Potency was 21.9 µM (active).

Take `CCN(CC)S(=O)(=O)c1ccc2c(c1)nc(SCc1nc3ccsc3c(=O)[nH]1)n2CC`: the Potency is 0.245 µM (active).

Take `CC(=O)c1sc(NC(=O)C(C)C)nc1C`: the Potency was 17.3 µM (active).

With `N#Cc1c(N)nc(SCC(=O)C23CC4CC(CC(C4)C2)C3)c(C#N)c1-c1ccc(Cl)cc1`, the Potency was 12.3 µM (active).

Consider `C[C@H](Cc1ccccc1)Nc1ncnc2c1ncn2[C@@H]1O[C@H](CO)[C@@H](O)[C@H]1O`, for which the Potency is 21.9 µM (active).

As for `CCOC(=O)c1sc(NC(=O)CCc2ccc(OC)cc2)nc1C`, the Potency was 15.4 µM (active).

In the case of `CC1CCCN(C(=O)COC(=O)CNC(=O)c2sc3ccccc3c2Cl)C1` (configuration not stated), the Potency was 8.68 µM (active).

With `COc1ccccc1CNS(=O)(=O)c1cc(CN2C(=O)c3cccnc3C2=O)ccc1OC`, the Potency was 27.5 µM (active).

Consider `C=CCOc1c(Cl)cc(CNc2ccc(N(C)C)cc2)cc1OC`, for which the “activation” value was -0.719%.

Take `Cc1cc(NC(=O)c2ccccc2F)nc2c1c(=O)oc1ccccc12`: the Potency is 21.8 µM (active).

For `CCS(=O)(=O)c1nc(S(=O)(=O)c2ccc(Cl)cc2)c(N2CCN(CCO)CC2)s1`, the Potency was 34.6 µM (active).

As for `COC(=O)c1c(N2C(=O)CC(Sc3ncccc3C(=O)O)C2=O)sc(C)c1C` (configuration not stated), the “activation” value is -11.8%.

For the compound `Cn1c(N)c(C(=O)CSc2nn(-c3ccc(F)cc3)c(=S)s2)c(=O)n(C)c1=O`, the Potency was 19.4 µM (active).

For `Cc1ccc2[nH]c3c(=S)nc[nH]c3c2c1`, the Potency is 6.15 µM (active).

As to `CCC1(C)Cc2c(sc3c2c2ncnn2c2nnc(SCC(=O)NCc4ccco4)n32)CO1` (configuration not stated), the Potency is 13.8 µM (active).

Regarding `CCOC(=O)CCCCC(=O)c1[nH]c(=O)[nH]c1CSc1nnc2c3cc(Br)ccc3n(C)c2n1`, the Potency is 10.9 µM (active).

On to `CC(C)n1c(SCC(=O)N2CCN(C(=O)c3ccco3)CC2)nc2c1c(=O)n(C)c(=O)n2C`, for which the Potency is 6.9 µM (active).

As to `Cc1ccccc1NC(=O)CNc1ccccc1C(=O)NCc1ccco1`, the “activation” value is 7.03% [at 127 µM].

Regarding `Cc1cccc2cc(C#N)c(SCC(=O)NCc3cccs3)nc12`, the Potency is 19.4 µM (active).

As for `Cc1ccccc1NC(=O)c1ccccc1NC(=O)c1ccco1`, the “activation” value was 9.6% [at 127 µM].

On to `COc1ccc(CN2C(=O)c3cccnc3C2=O)cc1S(=O)(=O)N1CCCCC1C` (configuration not stated), for which the Potency is 8.68 µM (active).

As to `COc1ccc(S(=O)(=O)N2CCOCC2)cc1NC(=O)CSc1ncnc2ccccc12`, the Potency was 13.8 µM (active).

On to `O=C(Nc1ccccc1C(=O)Nc1ccc(F)cc1)c1ccco1`, for which the “activation” value is 3.36% [at 127 µM].

Consider `NC(=S)c1cc2ccc(O)cc2oc1=O`, for which the Potency is 4.35 µM (active).

Take `CCN(CC)S(=O)(=O)c1ccc(N2CCOCC2)c(NC(=O)c2cccc(C#N)c2)c1`: the Potency is 47.3 µM (active).

As to `COC(=O)c1cc(CN2C(=O)c3ccccc3C2=O)c(O)c([N+](=O)[O-])c1`, the Potency was 30.9 µM (active).

`O=C(O)c1ccc(N=C2NC(=O)C(CO)(CO)S2)cc1`: the “activation” value was 5.93% [at 44.9 µM].

Take `Cc1cccc(-c2nnc(SCC(=O)NC3CC3)n2C)c1`: the “activation” value was -32.2%.

For the compound `c1ccc(-c2nnc(-c3ccccn3)c(-c3ccccn3)n2)nc1`, the “activation” value was -1.59%.

In the case of `O=C(O)CCNc1ccc(NCCC(=O)O)c2c1C(=O)c1ccccc1C2=O`, the “activation” value was 1.09%.

For the compound `Cc1ccc(-c2ccc3nnc(SCC(=O)NCC4CCCO4)n3n2)cc1` (configuration not stated), the “activation” value was -24.2%.

As to `O=C(OCc1nc2ccsc2c(=O)[nH]1)c1cccc(S(=O)(=O)N2CCOCC2)c1`, the Potency was 34.6 µM (active).

`CN1C(=O)c2ccc(C(=O)Nc3ccc(Br)cn3)cc2C1=O`: the Potency is 21.8 µM (active).

In the case of `Brc1ccc(-c2nn3c(-c4ccco4)nnc3s2)o1`, the Potency is 13.8 µM (active).

(Values after PubChem BioAssay AID492948 (National Center for Advancing Translational Sciences (NCATS), 2010).)
